# Laboratory results published in PubChem BioAssay AID1117264 (The Scripps Research Institute Molecular Screening Center, 2014).
# Screen size: about 89,000 compounds; about 440 (0.49%) were called active. The list comes from a sample in which actives are over-represented; it also holds similar structures and randomly drawn compounds. Unmarked numbers belong to inactive results.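 The calls were made as follows: active = inhibition above the mean inhibition across all screened compounds plus 3 SD (cut at about 11% in these data); inactive = the rest.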
# Biological target: RNA-editing ligase 1, mitochondrial (Trypanosoma brucei brucei) (UniProt P86926)
# Sequence (P86926 whole entry, looked up): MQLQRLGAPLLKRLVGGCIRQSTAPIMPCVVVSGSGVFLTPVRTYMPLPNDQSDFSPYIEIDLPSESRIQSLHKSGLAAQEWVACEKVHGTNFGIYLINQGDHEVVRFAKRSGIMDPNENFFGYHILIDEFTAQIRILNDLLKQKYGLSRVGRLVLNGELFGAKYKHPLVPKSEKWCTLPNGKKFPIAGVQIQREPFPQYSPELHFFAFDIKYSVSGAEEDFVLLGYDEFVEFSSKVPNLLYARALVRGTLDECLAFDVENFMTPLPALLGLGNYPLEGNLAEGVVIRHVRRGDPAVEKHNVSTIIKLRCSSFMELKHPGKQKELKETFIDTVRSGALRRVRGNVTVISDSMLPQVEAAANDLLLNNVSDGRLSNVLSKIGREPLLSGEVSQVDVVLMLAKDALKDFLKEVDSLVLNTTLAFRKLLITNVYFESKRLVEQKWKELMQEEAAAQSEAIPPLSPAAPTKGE
# Assay: T. brucei editing ligase REL1 blockade – biochemical, FRET fluorescence, primary screen (AID 1117264);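 also: 0% = plate median of test wells and 100% = NSC42067 control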
# Details: TbREL1 RNA ligation, at 9.66 µM, stronger effect = higher value
row,Structure (SMILES),inhibition
1,O=C(CSc1nc2sc3c(c2c(=O)n1-c1ccccc1)CCCC3)NN=Cc1ccc(OCc2ccccc2)cc1,0.03%
2,Nn1c(SCC(=O)NC2CCCc3ccccc32)nnc1C1CC1 (configuration not stated),0.24%
3,O=C(NCc1ccccc1)[C@H]1CCCN1C(=O)[C@H]1CCCN1C(=O)N1CCOCC1,-0.82%
4,CCOC(=O)COc1cc(OCC(=O)OCC)c2c(=O)cc(-c3ccccc3)oc2c1,2.07%
5,COc1cc(/C=C/C(=O)OCC(=O)NC2CC2)cc(OC)c1OC,8.18%
6,CC1(C)Cc2c(sc(NC(=O)C(=O)N3CCOCC3)c2C#N)CO1,-1.21%
7,CC1CCCCN1C(=O)Cn1c(=O)oc2cc(S(=O)(=O)N3CCCCC3)ccc21 (configuration not stated),-1.44%
8,COc1ccc(NC(=O)CN(C)C(=O)CNC(=O)C2CCCCC2)cc1,-1.04%
9,O=C(CSc1nc2ccccc2nc1N1CCCCC1)N1CCN(S(=O)(=O)c2cccc([N+](=O)[O-])c2)CC1,-1.26%
10,CCNC(=O)N1CCCC(C(=O)c2ccc(-c3ccccc3)cc2)C1 (configuration not stated),-3.04%
11,CN(C)/C(=N\OC(=O)c1ccccc1)c1nonc1N,0.81%
12,CC1CCCCC12NC(=O)N(CC(=O)N1CCN(c3ccccc3)CC1)C2=O (configuration not stated),-1.93%
13,Cc1ccc(C(=O)Cc2nnc(C)s2)cc1,-0.4%
14,CCn1c(=S)sc2c(=O)n(CC(=O)Nc3ccc(OC)cc3)c(C)nc21,-1.47%
15,COc1cc(-c2nnc(NC(=O)C3=COCCO3)o2)cc(OC)c1OC,1.27%
16,CCOc1ccc(NC(=O)CN(C)CC(=O)NC(C)c2ccccc2)cc1OCC (configuration not stated),2.99%
17,CCCC[C@@H]1CN=C(N)N1CCCC,8.04%
18,COc1ccc(OC)c(NC(=O)c2cccc(S(=O)(=O)N3CCN(C(C)=O)CC3)c2)c1,-0.85%
19,CCC(C)C(N=C1NS(=O)(=O)c2ccccc21)C(=O)N1CCC(C)CC1 (configuration not stated),-0.06%
20,O=C(Nc1ccccc1N1CCN(C(=O)c2ccccc2)CC1)c1ccco1,-1.42%
21,Nc1nc(Nc2ccccc2)nc(NCCO)c1[N+](=O)[O-],7.49%
22,COc1ccc(CCNC(=O)CSc2nc3[nH]ncc3c(=O)n2-c2cccc(C(F)(F)F)c2)cc1OC,-1.55%
23,O=C(CSc1nccn1-c1cccc(F)c1)NC1CCCC1,-3.03%
24,O=[N+]([O-])c1ccc2c(c1)C(O)n1nc(-c3ccccc3)nc1S2 (configuration not stated),5.85%
25,O=C(Nc1n[nH]c(C(F)(F)F)n1)c1cccs1,0.59%
26,COc1ccc(C2COC(=O)C2=N)c(NC(=O)c2ccccc2)c1 (configuration not stated),-1.11%

row,Structure (SMILES),inhibition
1,CC(C)(C)C1C/C(=C/c2ccco2)C(=O)/C(=C/c2ccco2)C1 (configuration not stated),32.6% (active)
2,CCOc1cc2[nH]c(=O)n(Cc3ccc(C(=O)NCCCN4CCCC4=O)cc3)c(=O)c2cc1OCC,-3.44%
3,O=C(CSc1nnc(COc2ccccc2)n1Cc1ccco1)c1ccc2ccccc2c1,2.5%
4,Cc1cc(C)nc(NC(=S)N2CCN(c3ccc(C(F)(F)F)cn3)CC2)c1,-3.25%
5,COC(=O)C1=C(C)N(Cc2cccc(C(F)(F)F)c2)C(=NCc2cccc(C(F)(F)F)c2)NC1c1ccccc1C(F)(F)F (configuration not stated),17.6% (active)
6,CC(=O)O[C@@]1(C(C)=O)CCC2[C@H]3C=C(C)C4=CC(=O)CC[C@@]4(C)C3CC[C@]21C (some centres not stated),2.86%
7,CC1CCN(C(=O)COC(=O)c2cc(S(=O)(=O)N3CCOCC3)ccc2Cl)CC1,-2.18%
8,O=C(Nc1nc(-c2ccco2)c(-c2ccco2)s1)c1ccco1,51.5% (active)
9,NC(=O)COC(=O)c1ccc2c(c1)C(=O)N(Cc1ccco1)C2=O,-0.09%
10,CC(=O)Nc1ccc(-c2csc(NC=C3C(=O)OC(C)(C)OC3=O)n2)cc1,0.47%
11,CCOC(=O)C1C(c2ccc(O)cc2)NC(=O)NC1(O)C(F)(F)F (configuration not stated),-0.27%
12,CC(C)Cc1nnc(NC(=O)CN2C(=O)NC3(CCCCC3)C2=O)s1,4.69%
13,CN1CCC(=NNC(=O)c2ccc(N(Cc3ccc(Cl)cc3)S(C)(=O)=O)cc2)CC1,0.47%
14,CC(C)CNC(=O)OCc1cn(Cc2ccc(F)cc2)nn1,-1.2%
15,CCOC(=O)C1=C(CC)Nc2ccccc2N=C1N,3.99%
16,CCCCn1nnnc1C(c1ccccc1)N1CCN(c2ccccc2OC)CC1 (configuration not stated),0.09%
17,Cc1ccc(C(=O)NCC(=O)NCc2cc(=O)n(C)c(=O)n2C)cc1,1.66%
18,COc1cccc(CNC(=O)C2CCCN(c3ncnc4c3nc3n4CCCCC3)C2)c1 (configuration not stated),0.12%
19,CCC(C)NCC(=O)Nc1ccc([N+](=O)[O-])cc1C(=O)Nc1ccccc1F (configuration not stated),1.57%
20,CC(=O)N(CN1C(=O)C2C3C=CC(C3)C2C1=O)c1cccc(Cl)c1 (configuration not stated),-2.46%
21,Cc1cc(C)cc(N(CC(=O)NC2CCCC2)C(=O)CCC(=O)Nc2cc(C)on2)c1,0.2%
22,COc1cc(NC(=O)CSC(=S)N2CCCC2)c(OC)cc1Cl,6.87%
23,COc1ccc(NC(=O)CCN2C(=O)/C(=C/c3ccc4c(c3)OCO4)SC2=S)cc1,-1.87%
24,COc1ccc(Br)c(Cn2c(C)c(C(=O)NCc3cccs3)sc2=O)c1,2.25%
25,Cc1ccc2c(CN3CCN(S(=O)(=O)c4ccccc4C(F)(F)F)CC3)cc(=O)oc2c1,6.44%
26,CSc1ccc(C=Nn2c(-c3ccc(F)cc3)n[nH]c2=S)cc1,-3.89%

row,Structure (SMILES),inhibition
1,CC[C@@H](C)[C@@H]1CN([C@@H](C)CN2CCC[C@H]2CN2C(N)=NC[C@H]2C(C)C)C(=N)N1CCc1ccc(Cl)c(Cl)c1,14% (active)
2,COc1ccc(C(C(=O)Nc2c(C)cccc2C)N2CCN(c3ccc(C)cc3)CC2)cc1 (configuration not stated),23.2% (active)
3,Nc1ncnc2c1ncn2[C@@H]1O[C@H](C(=O)N[C@@H](CCc2ccccc2)C(=O)NCC(=O)N2CCOCC2)[C@@H](O)[C@H]1O,-1.68%
4,O=S1(=O)CC(N2CCN(CCO)CC2)CN1Cc1cn(Cc2cccc(Cl)c2)nn1 (configuration not stated),0.87%
5,Cc1ccc(NC(=O)C(C)Sc2nnc(C3CC3)n2C2CC2)cc1S(=O)(=O)N1CCOCC1 (configuration not stated),5.95%
6,Cc1cc(NS(=O)(=O)c2ccc(NC(=O)CSc3nnc(SCc4ccc(F)cc4)s3)cc2)nc(C)n1,1.56%
7,Cc1cc(C)cc(NC(=O)NC2CCCCCCC2)c1,4.83%
8,COC(=O)C1=C(C)N(Cc2ccc(F)cc2)C(=S)NC1c1cccc(Cl)c1 (configuration not stated),-6.48%
9,COc1ccccc1/C=C/C(=O)OCC(=O)NC1CCCCCC1,1.81%
10,CCOc1ccc(C(=O)CCC(=O)Nc2ccncc2)cc1,-0.23%
11,Cc1cccc(N2CCN(C(c3ccccc3)c3nnnn3CC3CCCO3)CC2)c1C (configuration not stated),-2.64%
12,COC(=O)C1=C(C)N(c2ccc(Br)cc2)C(=O)/C1=C\c1ccco1,4.92%
13,O=C1NC[C@H](Cc2ccc(O)cc2)N(C[C@H]2CCCN2C[C@H](Cc2ccccc2)N2C[C@H](Cc3ccccc3)N(CCc3ccccc3)C(=O)C2=O)C1=O,-1.45%
14,COc1ccc(NC(=O)C(Br)C(C)C)cc1 (configuration not stated),-2.35%
15,COc1ccc(N2CCC(CNC(=S)Nc3c(C)cccc3C)C2)cc1 (configuration not stated),-3.26%
16,COc1cc(S(=O)(=O)N2CCN(C(=O)C3CC3)CC2)ccc1NC(C)=O,4.21%
17,O=C(Nc1ccc2nccnc2c1)c1ccco1,-2.66%
18,COC(=O)[C@@]12CCCCC3=C1N(CCC3)C(=O)[C@H]2CC(=O)NCc1cccc2ccccc12,-3.03%
19,Cc1ccccc1NC(=S)N(CCCN1CCOCC1)Cc1cccs1,-3.36%
20,COc1ccc(N2C(=O)c3ccccc3NC2c2ccc(OC)c(CN3CCOCC3)c2)cc1 (configuration not stated),0.23%
21,O=C(OCC(=O)N1CCCC1)c1ccc(Cl)nc1,4.11%
22,CCNc1nc(Oc2ccc(C(=O)OC)cc2)nc(N2CCOCC2)n1,3.37%
23,COc1ccc([N+](=O)[O-])cc1N(CC(=O)Nc1ccccc1C(=O)N1CCOCC1)S(C)(=O)=O,-1.27%
24,CCCOc1cccc(C(=O)Nc2ccccc2C(=O)N2CCN(C)CC2)c1,0.64%
25,CCOC(=O)C1CCN(c2c(Nc3cc(C)cc(C)c3)c(=O)c2=O)CC1,-4.56%
